The values below come from ChEMBL document CHEMBL3988442, “University of Dundee, Small-Polar-MMV Screening Library” (2021).

What all share (design): scale not given: direction of the effect not stated beside the values
In test [1] the target is Protein translocase subunit SecA (Escherichia coli (strain K12)) (UniProt P10408). As to the kind of experiment: Assay to Identify E. coli SecA ATPase Inhibitors. It is filed as functional. As to conditions: 30 µM.
Test [2] concerns the target T1, Ubiquitin-activating enzyme e1, putative (Leishmania donovani (strain BPK282A1)) (UniProt E9BSI1).
T1 sequence (whole entry): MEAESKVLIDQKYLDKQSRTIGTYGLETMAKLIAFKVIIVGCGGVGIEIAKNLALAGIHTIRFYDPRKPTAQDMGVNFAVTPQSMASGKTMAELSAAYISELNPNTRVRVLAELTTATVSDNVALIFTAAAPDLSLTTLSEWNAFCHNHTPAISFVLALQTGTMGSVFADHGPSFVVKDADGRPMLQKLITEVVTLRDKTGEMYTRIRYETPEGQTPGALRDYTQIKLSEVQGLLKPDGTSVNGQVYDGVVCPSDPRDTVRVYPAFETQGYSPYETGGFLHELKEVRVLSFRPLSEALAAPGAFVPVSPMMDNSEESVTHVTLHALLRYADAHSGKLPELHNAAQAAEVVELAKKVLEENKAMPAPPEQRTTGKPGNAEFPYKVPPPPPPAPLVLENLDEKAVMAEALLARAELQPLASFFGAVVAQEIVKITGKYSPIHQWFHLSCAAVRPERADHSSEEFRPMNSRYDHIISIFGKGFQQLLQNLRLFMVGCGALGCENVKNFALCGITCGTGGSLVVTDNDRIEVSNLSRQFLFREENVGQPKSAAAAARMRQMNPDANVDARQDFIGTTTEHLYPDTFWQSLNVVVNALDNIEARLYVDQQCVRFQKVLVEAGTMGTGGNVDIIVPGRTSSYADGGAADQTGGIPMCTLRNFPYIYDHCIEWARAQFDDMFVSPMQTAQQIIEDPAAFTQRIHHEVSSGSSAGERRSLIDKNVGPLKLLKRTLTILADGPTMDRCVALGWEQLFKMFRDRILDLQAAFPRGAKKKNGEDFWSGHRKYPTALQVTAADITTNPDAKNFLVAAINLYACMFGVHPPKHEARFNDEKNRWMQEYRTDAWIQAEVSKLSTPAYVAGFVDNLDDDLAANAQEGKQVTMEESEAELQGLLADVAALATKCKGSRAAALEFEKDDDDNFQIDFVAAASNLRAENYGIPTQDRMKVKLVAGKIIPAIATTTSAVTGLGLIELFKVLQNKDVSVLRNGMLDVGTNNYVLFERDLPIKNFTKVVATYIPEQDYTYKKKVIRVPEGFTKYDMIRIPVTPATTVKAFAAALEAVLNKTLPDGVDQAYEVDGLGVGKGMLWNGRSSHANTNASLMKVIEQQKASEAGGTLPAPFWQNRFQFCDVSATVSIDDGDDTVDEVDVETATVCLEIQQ
As to the kind of experiment: Leishmania donovani Ubiquitin Activating Enzyme (LdE1). The format is functional. As to conditions: 30 µM.

Test [3] deals with AMP-activated protein kinase, AMPK (Homo sapiens) (UniProt P54646+O43741+P54619+Q9UGJ0+Q9Y478+Q13131+Q9UGI9). As to the kind of experiment: AMP-dependent Kinase enzyme assay. An in vitro enzyme assay that detects ADP turnover that is directly proportional to AMPK activity. This uses naive AMPK that is activated during the assay with MK-8722. It is filed as functional. As to conditions: 30 µM.

In test [4] the target is Sialic acid-binding Ig-like lectin 9 (Homo sapiens) (UniProt Q9Y336). As to the kind of experiment: Hs-Siglec9 ALPHAscreen SOP 20170721. The settings on record: 10 µM. In general terms: In Alpha technology, singlet oxygen from a donor bead excites a nearby acceptor bead.
Sequence of Sialic acid-binding Ig-like lectin 9 (Homo sapiens) (Q9Y336 whole entry): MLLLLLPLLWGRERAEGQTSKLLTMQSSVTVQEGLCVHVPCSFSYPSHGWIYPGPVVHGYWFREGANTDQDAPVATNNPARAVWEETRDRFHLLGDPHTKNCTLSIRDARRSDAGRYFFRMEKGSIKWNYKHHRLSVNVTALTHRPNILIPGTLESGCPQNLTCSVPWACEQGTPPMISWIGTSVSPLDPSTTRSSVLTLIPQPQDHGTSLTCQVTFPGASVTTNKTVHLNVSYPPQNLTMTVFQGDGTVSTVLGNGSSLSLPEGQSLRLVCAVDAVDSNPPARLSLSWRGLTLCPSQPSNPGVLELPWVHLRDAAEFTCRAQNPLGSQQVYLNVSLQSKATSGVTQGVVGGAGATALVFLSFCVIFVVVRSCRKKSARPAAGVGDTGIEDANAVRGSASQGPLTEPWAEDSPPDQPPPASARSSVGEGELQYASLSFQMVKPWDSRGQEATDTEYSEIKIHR
The test system of another test is Trypanosoma cruzi. Description: Trypanosoma cruzi phosphomannomutase and mannose-1-phosphate guanylyltransferase assay. The format is functional. As to conditions: 10 µM.
The target in test [5] is T2, Arginase-2, mitochondrial (Homo sapiens) (UniProt P78540).
T2 sequence (whole entry): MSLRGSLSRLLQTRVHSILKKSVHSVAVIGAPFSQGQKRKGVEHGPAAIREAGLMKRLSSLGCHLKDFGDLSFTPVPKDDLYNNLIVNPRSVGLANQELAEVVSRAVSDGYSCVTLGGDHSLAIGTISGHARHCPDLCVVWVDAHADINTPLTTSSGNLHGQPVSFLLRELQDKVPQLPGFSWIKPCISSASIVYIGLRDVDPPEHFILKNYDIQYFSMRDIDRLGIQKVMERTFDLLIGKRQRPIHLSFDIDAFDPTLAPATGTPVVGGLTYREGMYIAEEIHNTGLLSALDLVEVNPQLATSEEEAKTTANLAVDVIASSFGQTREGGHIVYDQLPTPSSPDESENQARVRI
As to the kind of experiment: in vitro enzyme assay to detect the production of urea directly proportional to the activity of Arginase II. Also: in the data most compounds retested in dose-response had high values. The format is functional. As to conditions: 33.3 µM.

The target of test [6] is T3, Proteasome subunit beta (Trypanosoma cruzi) (UniProt O96673).
T3 sequence (whole entry): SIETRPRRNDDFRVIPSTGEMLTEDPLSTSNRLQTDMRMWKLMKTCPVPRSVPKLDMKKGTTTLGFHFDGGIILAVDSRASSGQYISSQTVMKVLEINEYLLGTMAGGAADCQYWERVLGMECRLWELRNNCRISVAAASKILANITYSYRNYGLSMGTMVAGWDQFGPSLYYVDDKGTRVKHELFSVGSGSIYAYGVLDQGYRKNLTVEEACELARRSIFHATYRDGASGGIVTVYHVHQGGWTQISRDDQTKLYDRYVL
As to the kind of experiment: Trypanosoma cruzi proteasome chymotrypsin-like activity (TcProtChymo) assay. Also: in the data most compounds retested in dose-response had high values. The format is functional. As to conditions: 9.37 µM.

The species entered for a further test is Homo sapiens. Description: To identify inhibition of the IFN signalling (Jak-Stat) pathway via expression of an eGFP reporter gene under the control of an IFN-stimulated response element (ISRE) containing MxA promoter. It is filed as functional. As to conditions: 30 µM. (In general: Reporter assays use an easily measured gene product as a stand-in for the process of interest.)

The target of test [7] is T4, Tyrosyl-tRNA synthetase, putative (Trypanosoma cruzi (strain CL Brener)) (UniProt Q4DSP6).
T4 sequence (whole entry): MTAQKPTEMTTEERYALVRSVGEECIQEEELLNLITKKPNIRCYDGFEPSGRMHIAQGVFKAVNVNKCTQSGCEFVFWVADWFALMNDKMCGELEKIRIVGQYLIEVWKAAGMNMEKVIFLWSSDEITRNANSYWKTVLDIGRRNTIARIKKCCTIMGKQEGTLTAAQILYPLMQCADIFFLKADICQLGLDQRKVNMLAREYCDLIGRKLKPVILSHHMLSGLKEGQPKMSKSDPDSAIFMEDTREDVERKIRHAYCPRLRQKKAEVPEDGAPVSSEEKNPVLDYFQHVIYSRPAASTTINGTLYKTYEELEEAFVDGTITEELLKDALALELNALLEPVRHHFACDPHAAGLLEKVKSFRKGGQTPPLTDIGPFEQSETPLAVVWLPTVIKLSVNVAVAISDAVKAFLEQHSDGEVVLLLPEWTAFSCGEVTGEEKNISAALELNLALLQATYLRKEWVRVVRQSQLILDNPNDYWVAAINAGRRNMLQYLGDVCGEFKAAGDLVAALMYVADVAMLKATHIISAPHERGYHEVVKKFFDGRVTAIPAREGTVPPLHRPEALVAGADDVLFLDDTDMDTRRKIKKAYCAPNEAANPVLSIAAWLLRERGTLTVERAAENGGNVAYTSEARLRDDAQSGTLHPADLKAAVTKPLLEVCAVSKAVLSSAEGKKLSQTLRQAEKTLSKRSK
Description: Trypanosoma cruzi tyrosyl tRNA synthetase (TcYRS) _High Tyrosine SOP. Also: in the data most compounds retested in dose-response had high values. It is filed as functional. As to conditions: 30 µM.

Test [8] deals with T4, Tyrosyl-tRNA synthetase, putative (Trypanosoma cruzi (strain CL Brener)). Description: Trypanosoma cruzi tyrosyl tRNA synthetase (TcYRS) SOP. The format is functional. The settings on record: 30 µM.
Test [9] has as its target Chromo domain-containing protein 1 (Saccharomyces cerevisiae (strain ATCC 204508 / S288c) (Baker's yeast)) (UniProt P32657). As to the kind of experiment: ScCHD-1 Enzyme Inhibition Assay. Also: in the data most compounds retested in dose-response had high values. The format is functional. As to conditions: 30 µM.

For some of these results: Entries with a potency or affinity are not part of this list.

Sequence of Protein translocase subunit SecA (Escherichia coli (strain K12)) (P10408 whole entry): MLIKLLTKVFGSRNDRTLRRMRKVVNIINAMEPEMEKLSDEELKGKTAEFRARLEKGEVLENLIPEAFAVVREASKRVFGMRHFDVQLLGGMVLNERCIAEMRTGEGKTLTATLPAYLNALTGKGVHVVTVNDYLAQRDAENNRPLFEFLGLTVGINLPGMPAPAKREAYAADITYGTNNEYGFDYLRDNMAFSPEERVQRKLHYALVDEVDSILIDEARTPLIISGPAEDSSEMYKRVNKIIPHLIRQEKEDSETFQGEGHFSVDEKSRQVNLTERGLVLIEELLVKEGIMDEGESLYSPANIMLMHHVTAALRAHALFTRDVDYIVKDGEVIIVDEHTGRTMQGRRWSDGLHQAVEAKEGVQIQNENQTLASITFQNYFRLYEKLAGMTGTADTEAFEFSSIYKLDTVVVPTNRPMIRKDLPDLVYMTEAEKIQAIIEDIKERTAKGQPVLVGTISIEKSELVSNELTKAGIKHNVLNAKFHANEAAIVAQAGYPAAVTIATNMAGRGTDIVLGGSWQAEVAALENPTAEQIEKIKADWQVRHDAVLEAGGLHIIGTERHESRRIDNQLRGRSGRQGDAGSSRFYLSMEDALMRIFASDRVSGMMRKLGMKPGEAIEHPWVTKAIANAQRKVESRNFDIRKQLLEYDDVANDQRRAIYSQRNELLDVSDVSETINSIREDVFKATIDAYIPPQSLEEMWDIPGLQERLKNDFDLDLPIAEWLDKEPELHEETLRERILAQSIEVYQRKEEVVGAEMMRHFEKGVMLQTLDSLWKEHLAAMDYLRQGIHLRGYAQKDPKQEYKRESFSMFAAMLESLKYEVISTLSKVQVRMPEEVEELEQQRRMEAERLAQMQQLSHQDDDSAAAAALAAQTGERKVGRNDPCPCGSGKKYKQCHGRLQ
Sequence of Chromo domain-containing protein 1 (Saccharomyces cerevisiae (strain ATCC 204508 / S288c) (Baker's yeast)) (P32657 whole entry, the tested form may be a part): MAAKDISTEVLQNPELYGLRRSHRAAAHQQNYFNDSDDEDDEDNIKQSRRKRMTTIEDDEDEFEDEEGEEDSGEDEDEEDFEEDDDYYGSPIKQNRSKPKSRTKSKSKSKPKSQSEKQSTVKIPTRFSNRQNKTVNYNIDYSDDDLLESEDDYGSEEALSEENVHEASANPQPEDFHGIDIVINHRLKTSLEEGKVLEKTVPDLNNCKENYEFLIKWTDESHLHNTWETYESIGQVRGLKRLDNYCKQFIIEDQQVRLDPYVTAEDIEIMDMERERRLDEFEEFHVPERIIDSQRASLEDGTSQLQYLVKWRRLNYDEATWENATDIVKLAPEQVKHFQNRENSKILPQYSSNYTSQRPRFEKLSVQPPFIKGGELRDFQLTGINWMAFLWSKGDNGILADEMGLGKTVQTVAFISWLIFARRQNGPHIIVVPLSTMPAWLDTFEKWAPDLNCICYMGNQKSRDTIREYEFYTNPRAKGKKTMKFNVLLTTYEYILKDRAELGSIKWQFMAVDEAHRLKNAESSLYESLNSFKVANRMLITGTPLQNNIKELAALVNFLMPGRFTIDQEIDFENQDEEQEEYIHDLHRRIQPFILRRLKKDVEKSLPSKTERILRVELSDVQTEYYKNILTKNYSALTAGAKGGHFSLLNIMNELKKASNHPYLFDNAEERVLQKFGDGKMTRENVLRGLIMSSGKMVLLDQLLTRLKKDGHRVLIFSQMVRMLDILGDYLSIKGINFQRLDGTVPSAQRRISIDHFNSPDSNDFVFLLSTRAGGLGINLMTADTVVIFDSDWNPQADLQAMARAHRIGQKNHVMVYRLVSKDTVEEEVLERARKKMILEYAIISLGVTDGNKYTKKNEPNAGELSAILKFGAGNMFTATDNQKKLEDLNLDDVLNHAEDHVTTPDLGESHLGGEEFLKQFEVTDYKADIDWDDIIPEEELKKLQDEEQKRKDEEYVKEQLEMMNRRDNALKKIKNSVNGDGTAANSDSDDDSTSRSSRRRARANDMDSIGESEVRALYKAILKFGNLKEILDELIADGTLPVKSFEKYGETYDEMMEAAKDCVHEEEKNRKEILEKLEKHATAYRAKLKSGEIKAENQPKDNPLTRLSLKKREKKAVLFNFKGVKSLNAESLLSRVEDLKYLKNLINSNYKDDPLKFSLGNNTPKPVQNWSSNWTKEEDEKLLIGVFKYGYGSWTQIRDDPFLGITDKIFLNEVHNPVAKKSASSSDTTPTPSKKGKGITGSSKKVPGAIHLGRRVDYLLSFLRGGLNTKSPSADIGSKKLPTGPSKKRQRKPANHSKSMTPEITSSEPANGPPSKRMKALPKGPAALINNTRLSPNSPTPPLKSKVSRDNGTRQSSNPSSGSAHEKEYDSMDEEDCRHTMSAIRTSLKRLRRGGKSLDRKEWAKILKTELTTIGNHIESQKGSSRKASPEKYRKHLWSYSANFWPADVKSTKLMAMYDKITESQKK

For the compound `Cc1nc(-c2ccsc2)ccc1C(=O)NCCC1CCCO1` (stereo unspecified), the Percent Effect in test [1] is -8.67%; in test [2] it was 0%; in test [3], -8.2%; in test [4], 10%; with Trypanosoma cruzi, 9.77%; in test [5], -1.92%. The Percent Effect in test [6] is 3.51%; in the test listed under Homo sapiens, -2.44%; in test [7] it was 4.41%; in [8], 9.76%; in [9] it was -10.2%.
For `Cc1nccc([C@H]2C[C@@H]3CCN(S(=O)(=O)N(C)C)C[C@H]3O2)n1`, the Percent Effect in [1] was -2.42%; in [2], 8.11%; in test [3] it was -3.13%; in test [4], 27.4%; with Trypanosoma cruzi it was 5.18%; in test [5], 17.6%. The Percent Effect in test [6] is 3.35%; in the test filed under Homo sapiens, -26.1%; in [7] it was 4.3%; in test [8], 16.1%; in test [9], -6.72%.
Consider `c1ccc(-c2ncc(CNC3CCc4ncnn4C3)cn2)cc1` (stereo unspecified), for which the Percent Effect was -5% in test [1]; 8.86% in [2]; 6.48% in test [3]; -1.35% in test [4]; -1.33% with Trypanosoma cruzi; 9.25% in [5]. Further, the Percent Effect was 3.26% in test [6]; -3.68% in the test listed under Homo sapiens; 7.29% in test [7]; 10.1% in test [8]; -13.8% in test [9].
With `COCCOc1ncccc1CNCc1c(C)nn(C)c1N(C)C`, the Percent Effect was -1.27% in test [1]; -5.41% in test [2]; -15.1% in test [3]; -0.788% in test [4]; 1.98% with Trypanosoma cruzi; 3.61% in test [5]. Also, the Percent Effect in test [6] is 0.721%; in the test filed under Homo sapiens, -9.31%; in test [7] it was 2.46%; in test [8], 6.17%; in test [9], -18.1%.
For the compound `COc1cccc(CN2CCOC(Cn3nc(C)cc3C)C2)c1` (stereo unspecified), the Percent Effect in [1] was -1.25%; in test [2], 2.7%; in test [3] it was 25.1%; in [4], -0.918%; in the test on Trypanosoma cruzi it was -4.88%; in test [5] it was 1.67%. The Percent Effect in [6] was 18.2%; in the test listed under Homo sapiens it was -11.1%; in test [7] it was 7.92%; in test [8], 15.8%; in test [9] it was 8.67%.
Take `CSCC(=O)N1CCCN(c2ccccc2C)CC1`: the Percent Effect in test [1] was -7.55%; in test [2] it was 2.7%; in test [3], -2.83%; in test [4], -3.96%; with Trypanosoma cruzi, -5.18%; in test [5], -0.248%. Further, the Percent Effect was 1.8% in [6]; 4.54% in the test listed under Homo sapiens; 1.07% in [7]; 6.17% in test [8]; -3.91% in test [9].
`CC(O)CN1CCC(CNCc2cccc(OC(C)C)c2)CC1` (stereo unspecified): the Percent Effect in test [1] is -8.77%; in test [2] it was 8.11%; in test [3] it was -23.9%; in test [4], 28.4%; in the test on Trypanosoma cruzi it was 8.21%; in [5], -9.22%. Besides, the Percent Effect in test [6] was 1.26%; in the test filed under Homo sapiens, 9.15%; in [7] it was 6.4%; in test [8] it was 23.5%; in [9], -14.8%.
Take `Cc1cc(C)n(-c2cncc(N3CCN(C(=O)C(C)(C)C)CC3)n2)n1`: the Percent Effect was -5.22% in test [1]; 5.41% in test [2]; 10.4% in [3]; -2.19% in test [4]; -3.71% in the test on Trypanosoma cruzi; -0.833% in test [5]. For the same compound, the Percent Effect in test [6] is 13.3%; in the test listed under Homo sapiens, 10.5%; in test [7] it was 3.96%; in test [8], 1.22%; in test [9], -3.42%.
Turning to `CCCC(C)C(=O)NCc1cn2cc(Br)ccc2n1` (stereo unspecified), the Percent Effect in [1] is -3.66%; in test [2] it was -44.7%; in test [3] it was 5.33%; in [4], 4.19%; with Trypanosoma cruzi it was -0.876%; in test [5], -2.37%. Also, the Percent Effect in test [6] was 9.68%; in the test listed under Homo sapiens, 4.86%; in [7], 9.57%; in test [8], 15.6%; in [9], -2.1%.
Regarding `Cc1cc(CN(C)C(=O)NC2CCN(Cc3ccccc3)C2)no1` (stereo unspecified), the Percent Effect in test [1] was -1.84%; in [2], 18.4%; in [3], -5.49%; in test [4], -5.79%; with Trypanosoma cruzi it was 4.51%; in test [5], -2.3%. For the same compound, the Percent Effect in [6] was 15.4%; in the test filed under Homo sapiens it was -0.406%; in test [7], 8.33%; in test [8], 21.9%; in test [9], -12%.
With `COc1cccc(CNc2c(C)cnc3c2c(=O)n(C)c(=O)n3C)c1`, the Percent Effect is -2.5% in test [1]; 16.4% in test [2]; -3.93% in test [3]; -14.8% in test [4]; 2.35% with Trypanosoma cruzi; 0.909% in [5]. Also, the Percent Effect in test [6] was 15.4%; in the test listed under Homo sapiens, 21.6%; in [7], 3.23%; in test [8], 20%; in test [9] it was -6.85%.
